According to PubChem BioAssay (Tox21):
“And” between values parts separate entries of the source, which are not always exact repeats. Identical values can stand only once. Results filed as inconclusive are left out. Where a structure was tested more than once in an assay, its records may differ in their call. The source made the active and inactive calls. Unless noted, calls come from the whole dose curve; as a rule, active = well fitted curve in the direction sought with a large enough effect in the repeat runs; inconclusive = weak or mixed curves; inactive = no such curve, though single readings can be large; an effect the other way counts as inactive or inconclusive.

Experiments:
[1] = qHTS assay to identify small molecule agonists of the peroxisome proliferator-activated receptor delta (PPARd) signaling pathway - cell viability counter screen (AID 743211); note: nearly all actives have a fitted effect of over 55% in size; note: potency is the fitted concentration of half-maximal effect
How it was run: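 Read-out: CellTiter-Glo luminescence, 30 min RT, measured in the same wells as the beta-lactamase reporter. Cells: GeneBLAzer PPAR delta UAS-bla HEK293H, 3000 cells/well, compound exposure 17 h at 37C.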

[2] = biological target: Peroxisome proliferator-activated receptor delta (Homo sapiens) (UniProt Q03181); assay: qHTS assay to identify small molecule antagonists of the peroxisome proliferator-activated receptor delta (PPARd) signaling pathway (AID 743215; active = well fitted inhibition curve with a large enough effect in the signal ratio in the repeat runs, not every such curve was filed as active; the % refers to the signal ratio;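 note: cells stimulated with agonist L165041 at 300 nM final during compound exposure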; note: potency is the fitted concentration of half-maximal effect)
How it was run: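 Here, a reporter line (HEK293H, beta-lactamase under a UAS) measures PPARd signaling. Compounds are tested against agonist L165041 at 300 nM final concentration over 17 h at 37 C, with fluorescence read after substrate.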

[3] = qHTS assay to identify small molecule agonists of the farnesoid-X-receptor (FXR) signaling pathway - cell viability counter screen (AID 743218); note: nearly all actives have a fitted effect of over 45% in size; note: potency is the fitted concentration of half-maximal effect
How it was run: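 Quantitative HTS counter screen measuring ATP-based viability via CellTiter-Glo luminescence in HEK 293T cells carrying a UAS-driven beta-lactamase reporter, after 16 h compound exposure at 37 C.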

[4] = qHTS assay to identify small molecule antagonists of the farnesoid-X-receptor (FXR) signaling pathway - cell viability counter screen (AID 743221; active = well fitted cell-killing curve with a large enough effect in the repeat runs, not every such curve was filed as active; note: nearly all actives have a fitted effect of over 50% in size)
How it was run: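 HEK 293T FXR-bla cells, 5 h pre-incubation; compound + CDCA 50 uM final, 16 h, 37 C; beta-lactamase FRET read first, then CellTiter-Glo luminescence, 30 min RT.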

[5] = biological target: Vitamin D3 receptor (Homo sapiens) (UniProt P11473); assay: qHTS assay to identify small molecule agonists of the vitamin D receptor (VDR) signaling pathway (AID 743222; calls by dose curve)
How it was run: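 Tox21 cell reporter format: VDR-bla line, 16 h compound exposure in 5% CO2 at 37C, then fluorescence intensity after 2 h with LiveBLAzer B/G FRET substrate.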

[6] = biological target: Vitamin D3 receptor (Homo sapiens) (UniProt P11473); assay: qHTS assay to identify small molecule antagonists of the vitamin D receptor (VDR) signaling pathway (AID 743223; active = well fitted inhibition curve with a large enough effect in the signal ratio in the repeat runs, not every such curve was filed as active; the % refers to the signal ratio)
How it was run: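 Beta-lactamase reporter read-out: FRET substrate fluorescence after 2 h at room temperature, following 16 h exposure of VDR-bla cells to test compound plus 3 nM (final) 1alpha,25-dihydroxyvitamin D3 agonist at 37C.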

[7] = qHTS assay to identify small molecule agonists of the vitamin D receptor (VDR) signaling pathway - cell viability counter screen (AID 743224); note: nearly all actives have a fitted effect of over 50% in size; note: potency is the fitted concentration of half-maximal effect
How it was run: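 CellTiter-Glo viability readout on VDR-bla cells, measured after 16 h of compound treatment at 37C in the same wells.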

[8] = qHTS assay to identify small molecule agonists of the NFkB signaling pathway - cell viability counter screen (AID 1159515; calls by dose curve; note: nearly all actives have a fitted effect of over 55% in size; note: potency is the fitted concentration of half-maximal effect)
How it was run: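 Tox21 library compounds were tested for cytotoxicity against NFkB-bla ME-180 cells during a 5 hr exposure at 37 C. CellTiter-Glo luminescence served as the viability read-out.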

[9] = qHTS assay to identify small molecule agonists of the endoplasmic reticulum stress response signaling pathway (AID 1159516; active = well fitted activation curve with a large enough effect in the signal ratio in the repeat runs, not every such curve was filed as active; the % refers to the signal ratio; note: potency is the fitted concentration of half-maximal effect)
How it was run: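 Fluorescence at 460 and 530 nm (405 nm excitation) reports beta-lactamase from an ER stress response element in HeLa cells treated 5 hr at 37 C.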

[10] = qHTS assay to identify small molecule agonists of the endoplasmic reticulum stress response signaling pathway - cell viability counter screen (AID 1159517; calls by dose curve; note: nearly all actives have a fitted effect of over 50% in size; note: potency is the fitted concentration of half-maximal effect)
How it was run: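 Cpd-treated ESRE-bla HeLa (5 hr, 37 C) → LiveBLAzer 2 hr RT → CellTiter-Glo 30 min RT → luminescence.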

[11] = qHTS assay to identify small molecule antagonists of the retinoid-related orphan receptor gamma (ROR-gamma) signaling pathway - cell viability counter screen (AID 1159520); note: nearly all actives have a fitted effect of over 50% in size; note: potency is the fitted concentration of half-maximal effect
How it was run: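 Tet-on ROR gamma CHO cells (1,000/well) were plated 4 hr, given compounds in DMSO for 2 hr at 37 C, then induced with 1 uM final doxycycline for 16 hr. Viability was read as ATP by CellTiter-Glo luminescence after 30 min.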

[12] = biological target: Nuclear receptor ROR-gamma (Homo sapiens) (UniProt P51449); assay: qHTS assay to identify small molecule antagonists of the retinoid-related orphan receptor gamma (ROR-gamma) signaling pathway (AID 1159521; note: nearly all actives have a fitted effect of over 50% in size; note: potency is the fitted concentration of half-maximal effect)
How it was run: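 Luminescence readout (ONE-Glo, 30 min RT) after 16 h doxycycline induction; loss of signal scored as antagonism. CHO cells with TET-inducible RORγ and RORE-LUC reporter; compounds added 2 h before 1 uM final doxycycline.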

[13] = qHTS assay to identify small molecule agonists of the AP-1 signaling pathway - cell viability counter screen (AID 1159525; calls by dose curve; note: nearly all actives have a fitted effect of over 55% in size)
How it was run: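 Each titration point was normalised to DMSO and tetra n-octyl ammonium bromide controls. The read was Cell Titer Glo luminescence after 30 min at RT, following 5 h compound exposure of ME-180 AP-1-bla cells at 37 °C.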

[14] = qHTS assay to identify small molecule agonists of the AP-1 signaling pathway (AID 1159526; calls by dose curve)
[15] = biological target: Retinoic acid receptor RXR-alpha (Homo sapiens) (UniProt P19793); assay: qHTS assay to identify small molecule agonists of the RXR signaling pathway (AID 1159527; calls by dose curve; note: nearly all actives have a fitted effect of over 35% in size; note: potency is the fitted concentration of half-maximal effect)
How it was run: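 Agonist mode; 9-cis retinoic acid positive control. HEK 293T UAS-bla reporter cells, 2% charcoal-stripped FBS, 16 hr compound exposure at 37 C/5% CO2. LiveBLAzer B/G FRET substrate 2 hr RT; ex 405, em 460/530 nm.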

[16] = biological target: Peroxisome proliferator-activated receptor delta (Homo sapiens) (UniProt Q03181); assay: qHTS assay to identify small molecule agonists of the peroxisome proliferator-activated receptor delta (PPARd) signaling pathway (AID 743212; calls by dose curve)
How it was run: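 Cells expressing a UAS-driven beta-lactamase reporter (PPARd-bla HEK293H) were given test compounds after a 5 h settle and kept at 37 C. Reporter activity was then measured as FRET fluorescence using LiveBLAzer B/G substrate.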

[17] = qHTS assay to identify small molecule antagonists of the peroxisome proliferator-activated receptor delta (PPARd) signaling pathway - cell viability counter screen (AID 743213); note: nearly all actives have a fitted effect of over 50% in size; note: potency is the fitted concentration of half-maximal effect
How it was run: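 HEK293H PPARd UAS-bla cells, 5 h pre-incubation, compound + L165041 300 nM final, 17 h 37 C; B/G FRET substrate 2 h RT; then CellTiter-Glo 30 min RT, luminescence.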

[18] = biological target: Bile acid receptor (Homo sapiens) (UniProt Q96RI1); assay: qHTS assay to identify small molecule antagonists of the farnesoid-X-receptor (FXR) signaling pathway (AID 743217; active = well fitted inhibition curve with a large enough effect in the signal ratio in the repeat runs, not every such curve was filed as active; the % refers to the signal ratio)
How it was run: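 Test compounds are pin-transferred onto FXR-bla HEK 293T cells, then chenodeoxycholic acid is added at 50 uM final. After 16 h at 37 °C, LiveBLAzer B/G substrate is applied for 2 h at room temperature and fluorescence read.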

[19] = biological target: Bile acid receptor (Homo sapiens) (UniProt Q96RI1); assay: qHTS assay to identify small molecule agonists of the farnesoid-X-receptor (FXR) signaling pathway (AID 743220; active = well fitted activation curve with a large enough effect in the signal ratio in the repeat runs, not every such curve was filed as active; the % refers to the signal ratio)
How it was run: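 FXR-UAS-bla HEK 293T cells carrying a UAS-driven beta-lactamase reporter were plated for 5 h at 37C/5% CO2, then exposed to DMSO-dissolved Tox21 10K compounds for 16 h at 37C. A LiveBLAzer B/G FRET substrate was loaded for 2 h at room temperature before fluorescence reading.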

[20] = qHTS assay to identify small molecule antagonists of the vitamin D receptor (VDR) signaling pathway - cell viability counter screen (AID 743225); note: nearly all actives have a fitted effect of over 50% in size; note: potency is the fitted concentration of half-maximal effect
How it was run: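 Viability counter screen run in the same wells as the beta-lactamase reporter assay: HEK 293T VDR-UAS-bla cells, 16 h compound exposure at 37C with 3 nM (final) 1-alpha,25-dihydroxyvitamin D3. CellTiter-Glo luminescence, 30 min, room temperature.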

Measured: Potency

Peroxisome proliferator-activated receptor delta (Homo sapiens), sequence (Q03181 whole entry, looked up): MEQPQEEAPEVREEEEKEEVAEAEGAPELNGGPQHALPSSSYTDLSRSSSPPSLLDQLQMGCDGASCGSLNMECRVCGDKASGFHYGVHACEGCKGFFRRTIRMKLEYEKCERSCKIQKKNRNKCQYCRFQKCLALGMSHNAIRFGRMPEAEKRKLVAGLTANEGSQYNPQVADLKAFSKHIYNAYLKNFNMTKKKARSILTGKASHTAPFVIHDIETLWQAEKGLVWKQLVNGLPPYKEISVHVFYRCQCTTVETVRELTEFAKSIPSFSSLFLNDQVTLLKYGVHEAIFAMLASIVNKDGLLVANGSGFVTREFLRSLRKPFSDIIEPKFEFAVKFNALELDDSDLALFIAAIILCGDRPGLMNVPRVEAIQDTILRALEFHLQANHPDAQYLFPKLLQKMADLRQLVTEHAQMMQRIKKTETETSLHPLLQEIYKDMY
Bile acid receptor (Homo sapiens), sequence (Q96RI1 whole entry, looked up): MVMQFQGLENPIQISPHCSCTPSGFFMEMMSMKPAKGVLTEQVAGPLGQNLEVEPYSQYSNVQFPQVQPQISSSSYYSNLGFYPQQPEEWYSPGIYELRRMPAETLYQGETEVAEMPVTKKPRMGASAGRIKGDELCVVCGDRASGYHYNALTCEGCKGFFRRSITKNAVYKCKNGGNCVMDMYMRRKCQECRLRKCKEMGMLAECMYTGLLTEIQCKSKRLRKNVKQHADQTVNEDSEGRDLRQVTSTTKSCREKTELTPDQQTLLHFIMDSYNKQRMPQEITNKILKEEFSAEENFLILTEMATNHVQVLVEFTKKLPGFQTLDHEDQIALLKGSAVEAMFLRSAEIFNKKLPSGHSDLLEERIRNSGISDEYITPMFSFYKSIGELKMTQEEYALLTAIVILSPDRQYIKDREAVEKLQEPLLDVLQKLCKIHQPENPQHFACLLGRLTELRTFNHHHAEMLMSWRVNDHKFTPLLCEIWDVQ
Vitamin D3 receptor (Homo sapiens), sequence (P11473 whole entry, looked up): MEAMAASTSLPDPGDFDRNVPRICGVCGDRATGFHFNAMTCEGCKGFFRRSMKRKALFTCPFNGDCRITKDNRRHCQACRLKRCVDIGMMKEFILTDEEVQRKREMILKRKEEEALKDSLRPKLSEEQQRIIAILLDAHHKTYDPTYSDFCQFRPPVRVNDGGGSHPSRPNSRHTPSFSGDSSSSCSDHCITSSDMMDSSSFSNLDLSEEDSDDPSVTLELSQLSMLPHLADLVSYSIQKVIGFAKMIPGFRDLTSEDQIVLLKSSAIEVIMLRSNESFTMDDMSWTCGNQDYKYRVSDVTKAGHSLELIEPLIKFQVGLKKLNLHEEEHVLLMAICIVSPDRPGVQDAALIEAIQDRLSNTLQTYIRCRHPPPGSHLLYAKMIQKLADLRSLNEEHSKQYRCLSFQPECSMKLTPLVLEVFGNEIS
Retinoic acid receptor RXR-alpha (Homo sapiens), sequence (P19793 whole entry, looked up): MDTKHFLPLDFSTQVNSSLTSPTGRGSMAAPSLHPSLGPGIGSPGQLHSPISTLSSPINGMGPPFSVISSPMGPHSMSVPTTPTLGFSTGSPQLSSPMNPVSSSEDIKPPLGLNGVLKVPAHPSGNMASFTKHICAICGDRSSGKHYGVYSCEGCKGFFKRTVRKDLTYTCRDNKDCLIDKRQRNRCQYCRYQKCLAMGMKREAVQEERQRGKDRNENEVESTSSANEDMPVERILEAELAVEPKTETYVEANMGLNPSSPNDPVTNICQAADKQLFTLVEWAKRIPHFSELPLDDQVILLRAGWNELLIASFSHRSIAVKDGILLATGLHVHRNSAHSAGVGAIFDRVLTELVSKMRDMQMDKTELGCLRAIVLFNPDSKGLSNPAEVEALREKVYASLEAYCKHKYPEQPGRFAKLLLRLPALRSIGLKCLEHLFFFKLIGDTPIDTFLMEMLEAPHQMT

N#CC(C#N)=C(C#N)C#N
not listed: [16] | [17] | [18] | [19] | [20]
inactive: all other assays above

O=C(O)c1cc(I)cc(I)c1I
not listed: [6] | [15]
inactive: all other assays above

Oc1cccc(Cl)c1
not listed: [2] | [16] | [17] | [18] | [20]
inactive: all other assays above

Cc1ncc(C[n+]2csc(CCO)c2C)c(N)n1
not listed: [2] | [15] | [16] | [18] | [19]
inactive: all other assays above

CC(Oc1cccc(Cl)c1)C(=O)O (stereo not drawn)
not listed: [3] | [4] | [15] | [16] | [18]
inactive: all other assays above

O=C(NCNC(=O)NC1C(=O)NC(=O)N1CO)NC1C(=O)NC(=O)N1CO (stereo not drawn)
not listed: [2] | [5] | [6] | [16]
inactive: all other assays above

c1ccc2c(c1)-c1cccc3cccc-2c13
active: [9] 49 µM
not listed: [2] | [16] | [18] | [19]
inactive: all other assays above

CCCBr
not listed: [2] | [15] | [16] | [18]
inactive: all other assays above

OCCSSCCO
not listed: [6] | [13] | [18]
inactive: all other assays above

CCOc1cccc(C2(N3CCN(c4ccccc4)CC3)CCC(C)CC2)c1 (stereo not drawn)
not listed: [13] | [18] | [19] | [20]
inactive: all other assays above

O=C([O-])c1ccccn1.O=C([O-])c1ccccn1.O=C([O-])c1ccccn1.[Cr+3]
not listed: [2] | [5] | [6] | [16] | [18] | [19]
inactive: all other assays above

Cc1ccc(N)c(C)c1
not listed: [12] | [16] | [20]
inactive: all other assays above

Cc1ccc2c(C)cccc2c1
not listed: [6] | [13] | [18] | [19]
inactive: all other assays above

CCOP(=S)(OCC)Oc1ccc(S(C)=O)cc1 (stereo not drawn)
not listed: [13] | [16] | [18] | [19] | [20]
inactive: all other assays above

Cc1ccccc1
not listed: [13] | [18] | [19]
inactive: all other assays above

CCCSP(=S)(OCC)Oc1ccc(SC)cc1 (stereo not drawn)
not listed: [2] | [7] | [13] | [15] | [16] | [18]
inactive: all other assays above

CN(C)c1ccc(N=O)cc1
inactive and 19.5 µM (active): [20]
inactive: [19] | [4] | [6] | [9]
active: [1] 43.6 µM | [17] 43.6 µM | [2] 21.9 µM | [7] 19.6 µM and 43.6 µM | [8] 43.6 µM | [10] 43.6 µM | [11] 15.4 µM and 12.2 µM | [12] 4.34 µM and 9.69 µM
inactive and 49 µM (active): [3]

CCC(C)(C)O
not listed: [12] | [18] | [19] | [20]
inactive: all other assays above

OC[P+](CO)(CO)CO
active: [9] 1.57 µM
55.6 µM (active) and inactive: [7]
not listed: [2] | [12] | [18] | [19] | [20]
inactive: all other assays above

NC(=S)c1c(Cl)cccc1Cl
not listed: [5] | [6] | [13] | [18] | [19] | [20]
inactive: all other assays above

CC(=O)NNc1ccccc1
inactive: [19] | [5] | [6] | [8] | [9] | [10] | [11] | [12] | [14]

CCOP(=S)(OCC)SCSc1cc(Cl)ccc1Cl
not listed: [6] | [13] | [15] | [18] | [19]
inactive: all other assays above

N#CC1(N=NC2(C#N)CCCCC2)CCCCC1
not listed: [2] | [5] | [13] | [16] | [18] | [19] | [20]
inactive: all other assays above

COc1ccccc1N1CCNCC1
not listed: [7] | [12] | [17] | [18]
inactive: all other assays above

O=C(O)C(F)(F)C(F)(F)C(F)(F)C(F)(F)C(F)(F)C(F)(F)C(F)(F)C(F)(F)F
active: [15] 21.9 µM
not listed: [2] | [3] | [13] | [16] | [18] | [20]
inactive: all other assays above

O=CC=O
not listed: [5] | [6] | [13] | [18] | [19]
inactive: all other assays above

C=C(Cl)Cl
not listed: [5] | [6] | [12] | [18] | [19]
inactive: all other assays above
